Source: the supplement of paper PMC11732987, “Enantioselective OTUD7B fragment discovery through chemoproteomics screening and high-throughput optimisation” (Communications Chemistry, 2025)

What was measured:
Assay in all cases: log2 ratio of Biotin-Ahx-Ub-VS probe labelling (fragment/DMSO); higher = less target engagement (more negative = stronger competition), active = hit call of the paper (q ≤ 0.05, log2 ratio ≤ -1)
Conditions in all cases: compound concentration: 200 uM; treatment time: 3 h
[1] = target: T1, ALG13 (UniProt Q9NP73)
T1 sequence (whole entry): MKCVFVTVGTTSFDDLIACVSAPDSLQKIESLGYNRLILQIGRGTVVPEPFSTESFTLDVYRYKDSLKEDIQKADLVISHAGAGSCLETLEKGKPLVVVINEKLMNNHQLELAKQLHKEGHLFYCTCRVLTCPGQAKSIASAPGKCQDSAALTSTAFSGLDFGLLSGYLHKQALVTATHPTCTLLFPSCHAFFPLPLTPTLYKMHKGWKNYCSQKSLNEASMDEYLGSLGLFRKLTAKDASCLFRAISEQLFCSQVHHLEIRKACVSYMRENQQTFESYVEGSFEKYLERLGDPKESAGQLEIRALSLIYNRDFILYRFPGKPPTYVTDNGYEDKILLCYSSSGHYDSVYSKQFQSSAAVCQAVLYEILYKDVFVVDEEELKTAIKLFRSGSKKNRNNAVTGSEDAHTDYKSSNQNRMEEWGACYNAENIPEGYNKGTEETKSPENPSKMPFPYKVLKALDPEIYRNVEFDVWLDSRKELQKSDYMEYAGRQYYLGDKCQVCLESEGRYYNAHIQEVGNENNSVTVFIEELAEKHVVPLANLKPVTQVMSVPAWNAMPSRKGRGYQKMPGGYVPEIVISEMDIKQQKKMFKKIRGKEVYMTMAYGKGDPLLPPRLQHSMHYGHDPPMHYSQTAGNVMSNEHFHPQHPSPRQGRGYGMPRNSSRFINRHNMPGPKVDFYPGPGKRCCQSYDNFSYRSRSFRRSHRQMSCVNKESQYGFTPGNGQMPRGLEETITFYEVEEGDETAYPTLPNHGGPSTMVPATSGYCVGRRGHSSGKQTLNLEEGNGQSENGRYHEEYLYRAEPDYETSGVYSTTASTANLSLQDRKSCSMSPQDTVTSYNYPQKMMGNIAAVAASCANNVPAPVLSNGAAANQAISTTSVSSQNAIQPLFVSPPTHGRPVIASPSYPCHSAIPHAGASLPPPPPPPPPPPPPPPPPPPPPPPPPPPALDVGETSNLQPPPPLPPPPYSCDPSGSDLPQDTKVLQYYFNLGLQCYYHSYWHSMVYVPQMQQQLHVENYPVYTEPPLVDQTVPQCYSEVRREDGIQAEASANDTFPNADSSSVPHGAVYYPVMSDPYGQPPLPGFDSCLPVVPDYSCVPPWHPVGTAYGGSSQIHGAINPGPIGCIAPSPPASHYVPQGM
How it was run: (§1)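 Triplicate samples of HEK293T lysate, 495 µg each, received fragment at 200 µM or vehicle for 3 h, followed by Biotin-Ahx-Ub-VS (0.5 µM final) for 1 h. After NeutrAvidin enrichment of labelled DUBs and LysC/trypsin digestion, peptides were run by diaPASEF LC-MS/MS. The values are average log2 fragment/vehicle ratios from global-median-normalised Spectronaut label-free quantities, tested by unpaired t-test on proteins having ≥2 unique peptides.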

[2] = target: ATXN3 (UniProt P54252)
How it was run: as §1

[3] = target: T2, BAP1 (UniProt Q92560)
T2 sequence (whole entry): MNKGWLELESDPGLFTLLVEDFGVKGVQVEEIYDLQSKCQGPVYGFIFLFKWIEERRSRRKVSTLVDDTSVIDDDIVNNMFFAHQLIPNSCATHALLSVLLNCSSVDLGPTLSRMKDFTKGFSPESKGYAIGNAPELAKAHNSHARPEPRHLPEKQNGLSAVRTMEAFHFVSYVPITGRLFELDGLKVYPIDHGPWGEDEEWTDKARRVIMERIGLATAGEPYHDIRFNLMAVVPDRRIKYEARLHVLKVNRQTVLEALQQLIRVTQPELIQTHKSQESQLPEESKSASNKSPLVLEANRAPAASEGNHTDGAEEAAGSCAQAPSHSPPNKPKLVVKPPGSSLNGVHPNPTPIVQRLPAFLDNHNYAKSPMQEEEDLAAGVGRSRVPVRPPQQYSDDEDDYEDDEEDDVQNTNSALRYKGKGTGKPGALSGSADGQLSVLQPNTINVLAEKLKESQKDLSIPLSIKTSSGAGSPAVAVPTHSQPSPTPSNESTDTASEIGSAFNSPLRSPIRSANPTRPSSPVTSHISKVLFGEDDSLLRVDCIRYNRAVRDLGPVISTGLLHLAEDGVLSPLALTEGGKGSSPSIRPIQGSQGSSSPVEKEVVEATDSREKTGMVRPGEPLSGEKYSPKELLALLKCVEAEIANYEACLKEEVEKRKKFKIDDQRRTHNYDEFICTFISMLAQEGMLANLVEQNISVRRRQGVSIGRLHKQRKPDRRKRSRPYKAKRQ
How it was run: as §1

[4] = target: EIF3F (UniProt O00303)
How it was run: as §1

[5] = target: EIF3H (UniProt O15372)
How it was run: as §1

[6] = target: T3, FAM105A (UniProt Q9NUU6)
T3 sequence (whole entry): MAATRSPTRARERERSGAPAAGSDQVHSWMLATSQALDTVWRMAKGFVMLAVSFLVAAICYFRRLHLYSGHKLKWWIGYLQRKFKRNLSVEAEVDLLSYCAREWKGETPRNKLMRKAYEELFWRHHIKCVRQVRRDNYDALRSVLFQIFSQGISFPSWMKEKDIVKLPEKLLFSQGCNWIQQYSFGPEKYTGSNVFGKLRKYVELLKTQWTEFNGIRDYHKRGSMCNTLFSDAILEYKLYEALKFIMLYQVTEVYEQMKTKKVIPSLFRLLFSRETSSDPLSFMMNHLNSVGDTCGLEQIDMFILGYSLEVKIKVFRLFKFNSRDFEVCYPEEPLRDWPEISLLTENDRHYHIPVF
How it was run: as §1

[7] = target: OTUB1 (UniProt Q96FW1)
How it was run: as §1

[8] = target: T4, OTUD4 (UniProt Q01804)
T4 sequence (whole entry): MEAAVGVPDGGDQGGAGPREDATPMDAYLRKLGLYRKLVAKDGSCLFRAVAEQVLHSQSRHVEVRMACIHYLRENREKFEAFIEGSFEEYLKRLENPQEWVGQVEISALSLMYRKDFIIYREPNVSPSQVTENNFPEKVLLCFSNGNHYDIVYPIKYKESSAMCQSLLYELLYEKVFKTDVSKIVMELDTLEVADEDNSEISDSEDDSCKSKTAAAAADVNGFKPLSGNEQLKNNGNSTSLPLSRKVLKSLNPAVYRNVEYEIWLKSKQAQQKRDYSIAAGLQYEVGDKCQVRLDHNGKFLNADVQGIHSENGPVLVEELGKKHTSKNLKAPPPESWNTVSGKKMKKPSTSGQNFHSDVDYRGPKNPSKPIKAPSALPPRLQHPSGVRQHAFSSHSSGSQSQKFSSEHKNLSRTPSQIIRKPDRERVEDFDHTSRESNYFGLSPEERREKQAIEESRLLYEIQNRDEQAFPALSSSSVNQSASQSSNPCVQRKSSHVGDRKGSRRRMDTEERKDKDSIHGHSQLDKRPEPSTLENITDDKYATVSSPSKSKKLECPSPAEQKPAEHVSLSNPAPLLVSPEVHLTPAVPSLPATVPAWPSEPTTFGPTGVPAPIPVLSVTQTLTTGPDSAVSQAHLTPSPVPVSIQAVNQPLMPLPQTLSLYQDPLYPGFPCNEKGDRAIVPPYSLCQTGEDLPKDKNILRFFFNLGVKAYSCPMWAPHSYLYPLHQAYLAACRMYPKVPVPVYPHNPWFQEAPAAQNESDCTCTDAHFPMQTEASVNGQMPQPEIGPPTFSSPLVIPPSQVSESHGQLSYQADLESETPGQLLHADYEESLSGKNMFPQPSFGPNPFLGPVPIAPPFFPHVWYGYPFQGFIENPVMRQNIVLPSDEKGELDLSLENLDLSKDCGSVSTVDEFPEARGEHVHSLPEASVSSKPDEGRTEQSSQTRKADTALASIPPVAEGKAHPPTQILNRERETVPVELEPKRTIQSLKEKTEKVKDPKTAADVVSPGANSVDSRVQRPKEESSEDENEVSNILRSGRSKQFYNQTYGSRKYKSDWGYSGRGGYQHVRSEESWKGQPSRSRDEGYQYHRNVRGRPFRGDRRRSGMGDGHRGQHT
How it was run: as §1

[9] = target: T5, OTUD5 (UniProt Q96G74)
T5 sequence (whole entry): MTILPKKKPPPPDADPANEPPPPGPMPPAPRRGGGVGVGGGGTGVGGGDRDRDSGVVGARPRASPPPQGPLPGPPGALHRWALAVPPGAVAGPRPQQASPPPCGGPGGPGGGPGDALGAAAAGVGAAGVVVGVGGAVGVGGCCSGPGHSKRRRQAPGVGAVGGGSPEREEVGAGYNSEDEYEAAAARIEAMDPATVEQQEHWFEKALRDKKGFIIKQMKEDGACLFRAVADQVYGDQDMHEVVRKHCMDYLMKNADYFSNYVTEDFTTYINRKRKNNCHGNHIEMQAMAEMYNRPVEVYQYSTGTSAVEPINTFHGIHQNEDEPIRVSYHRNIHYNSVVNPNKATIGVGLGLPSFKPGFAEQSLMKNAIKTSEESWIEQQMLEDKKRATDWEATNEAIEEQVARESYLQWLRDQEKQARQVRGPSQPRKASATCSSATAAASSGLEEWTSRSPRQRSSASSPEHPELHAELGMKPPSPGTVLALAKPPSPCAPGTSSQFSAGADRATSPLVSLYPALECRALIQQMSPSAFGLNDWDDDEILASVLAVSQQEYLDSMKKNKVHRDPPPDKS
How it was run: as §1

Measured: log2 ratio of Biotin-Ahx-Ub-VS probe labelling

ATXN3, sequence (P54252 whole entry): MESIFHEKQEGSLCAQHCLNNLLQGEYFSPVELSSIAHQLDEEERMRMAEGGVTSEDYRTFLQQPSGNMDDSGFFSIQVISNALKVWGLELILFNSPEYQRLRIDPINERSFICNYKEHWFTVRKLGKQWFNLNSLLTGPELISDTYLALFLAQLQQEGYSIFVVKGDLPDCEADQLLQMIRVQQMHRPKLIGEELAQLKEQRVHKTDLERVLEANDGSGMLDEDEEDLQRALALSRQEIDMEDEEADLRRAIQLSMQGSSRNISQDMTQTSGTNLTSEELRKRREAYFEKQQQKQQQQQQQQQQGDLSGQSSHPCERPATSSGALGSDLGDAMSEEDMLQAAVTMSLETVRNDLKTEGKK
EIF3H, sequence (O15372 whole entry): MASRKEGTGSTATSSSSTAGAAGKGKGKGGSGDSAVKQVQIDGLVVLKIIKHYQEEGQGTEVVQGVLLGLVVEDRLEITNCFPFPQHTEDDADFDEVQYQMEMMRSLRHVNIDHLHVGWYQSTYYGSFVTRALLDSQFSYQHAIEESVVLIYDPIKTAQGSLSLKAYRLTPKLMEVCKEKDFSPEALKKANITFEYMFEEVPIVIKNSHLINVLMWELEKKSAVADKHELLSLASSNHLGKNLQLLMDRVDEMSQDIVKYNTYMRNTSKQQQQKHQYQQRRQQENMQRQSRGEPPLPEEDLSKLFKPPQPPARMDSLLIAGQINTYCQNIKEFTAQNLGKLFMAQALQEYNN
EIF3F, sequence (O00303 whole entry): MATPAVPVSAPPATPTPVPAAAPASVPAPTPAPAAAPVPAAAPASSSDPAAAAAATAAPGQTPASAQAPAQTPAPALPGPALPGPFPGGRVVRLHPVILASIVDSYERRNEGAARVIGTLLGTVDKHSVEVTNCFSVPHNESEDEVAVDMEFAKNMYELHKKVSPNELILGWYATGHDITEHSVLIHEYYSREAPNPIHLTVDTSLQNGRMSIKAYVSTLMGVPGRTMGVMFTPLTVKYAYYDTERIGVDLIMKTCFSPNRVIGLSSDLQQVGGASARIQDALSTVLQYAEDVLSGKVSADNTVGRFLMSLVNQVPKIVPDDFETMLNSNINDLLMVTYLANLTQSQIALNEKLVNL
OTUB1, sequence (Q96FW1 whole entry): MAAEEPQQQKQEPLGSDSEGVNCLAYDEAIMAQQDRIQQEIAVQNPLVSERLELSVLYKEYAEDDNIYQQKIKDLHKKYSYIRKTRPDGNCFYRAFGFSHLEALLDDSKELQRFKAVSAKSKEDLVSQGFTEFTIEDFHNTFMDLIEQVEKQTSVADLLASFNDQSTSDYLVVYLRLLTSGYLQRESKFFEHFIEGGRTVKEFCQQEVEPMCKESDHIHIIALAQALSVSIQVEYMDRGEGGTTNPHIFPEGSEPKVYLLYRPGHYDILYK

CC(NC(=O)CCl)c1cccc2ccccc12 (stereo unspecified)
inactive: [1] 0.0911 | [2] -0.129 | [4] -0.0141 | [5] -0.0531 | [6] -0.022 | [7] -0.352 | [9] -0.234
active: [3] -4.13 | [8] -1.01

CC(c1ccccc1)N(C)C(=O)CCl (stereo unspecified)
inactive: [1] -0.0878 | [2] -0.667 | [3] -0.362 | [4] 0.107 | [5] 0.0952 | [6] -0.093 | [7] 0.146 | [8] -0.0165 | [9] -0.419

CC1CN(c2ccc(NC(=O)CCl)cc2)CC(C)O1 (stereo unspecified)
active: [3] -2.48
inactive: [1] -0.442 | [2] -0.412 | [4] -0.0748 | [5] 0.0832 | [6] 0.115 | [7] 0.133 | [8] -0.357 | [9] -0.371

O=C(CCl)N(C1=CCCCC1)C1CC1
inactive: [1] 0.101 | [2] -0.0892 | [3] -0.204 | [4] -0.311 | [5] 0.314 | [6] 0.173 | [7] -0.159 | [8] 0.037 | [9] -0.182

O=C(CCl)NCc1cccc(N2CCCC2=O)c1
active: [3] -3.09
inactive: [1] -0.0431 | [2] -0.37 | [4] 0.179 | [5] 0.112 | [6] -0.0389 | [7] 0.122 | [8] -0.18 | [9] -0.358

O=C(CCl)N1CCOCC1C1CC1 (stereo unspecified)
inactive: [2] -0.209 | [3] -0.299 | [4] -0.527 | [5] 0.16 | [6] 0.635 | [7] -0.181 | [8] -0.865 | [9] -0.313
active: [1] -1.36

O=C(CCl)N1CCN(C(=O)N2CCCCC2)CC1
inactive: [4] -0.507 | [5] 0.266 | [6] -0.215 | [7] -0.524 | [8] -0.638
active: [1] -1.37 | [2] -1.81 | [3] -1.46 | [9] -1.13

O=C(CCl)N1CCC(C(=O)N2CCCCCC2)CC1
inactive: [1] 0.205 | [2] -0.407 | [3] -0.398 | [4] -0.0762 | [5] 0.0816 | [6] -0.0217 | [7] 0.0563 | [8] -0.035 | [9] -0.328

NS(=O)(=O)c1ccc(Cl)c(NC(=O)CCl)c1
inactive: [1] -0.591 | [2] -0.697 | [4] -0.117 | [5] 0.198 | [6] 0.226 | [7] -0.37
active: [3] -4.06 | [8] -2.55 | [9] -1.72

COc1cccc(CN(C)C(=O)CCl)c1
active: [3] -2.68
inactive: [1] -0.0162 | [2] -0.781 | [4] 0.0528 | [5] -0.0896 | [6] -0.419 | [7] 0.00861 | [8] -0.462 | [9] -0.999

Cc1ccn2cc(CNC(=O)CCl)nc2c1.Cl
active: [3] -1.14
inactive: [1] 0.193 | [2] -0.103 | [4] -0.185 | [5] 0.253 | [6] 0.254 | [7] 0.0771 | [8] -0.505 | [9] -0.214

O=C(CCl)NCCC1=CCCCC1
inactive: [1] 0.121 | [2] -0.135 | [3] -0.56 | [4] -0.0695 | [5] 0.0525 | [6] -0.125 | [7] 0.147 | [8] -0.135 | [9] -0.0425

Cl.O=C(CCl)N1CCn2cncc2C1
inactive: [1] 0.285 | [2] -0.224 | [3] -0.163 | [4] -0.0339 | [5] 0.0971 | [6] -0.433 | [7] -0.000993 | [8] 0.0549 | [9] -0.214

O=C(CCl)Nc1cccc(NC(=O)c2ccccc2)c1
active: [3] -3.32
inactive: [1] 0.117 | [2] 0.278 | [4] -0.291 | [5] 0.304 | [6] -0.516 | [7] -0.202 | [8] 0.39 | [9] -0.0636
